VP16 counter: VP16 counterscreen qHTS for inhibitors of ROR gamma transcriptional activity; Drosophila S2 Gal4-VP16 UAS-luciferase, luminescence, 20 h; Potency, µM (top dose mostly 53.6 µM), for the others: at the top dose activity, negative = inhibition, hits mostly inhibitors; hit rate 3.5% among 310,000;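 note: Gal4-VP16 expression switched on by copper sulfate through the metallothionein promoter; % is set by controls: 0 for no effect and ±100 for the full control effect; nearly all actives have a fitted effect of over 50% in size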
RORgamma inh: qHTS for inhibitors of ROR gamma transcriptional activity; hit rate 5.4% among 310,000; Potency, µM (top dose mostly 53.6 µM), for the others: at the top dose activity change, negative = inhibition, hits mostly inhibitors; Nuclear receptor ROR-gamma (Mus musculus), P51450; AID 2551, 2010; Drosophila S2 Gal4-RORgamma UAS-luciferase reporter, 20 h; note: % is set by controls: 0 for no effect and ±100 for the full control effect; nearly all actives have a fitted effect of over 60% in size
Target sequence (P51450 whole entry, looked up, the tested form may be a part): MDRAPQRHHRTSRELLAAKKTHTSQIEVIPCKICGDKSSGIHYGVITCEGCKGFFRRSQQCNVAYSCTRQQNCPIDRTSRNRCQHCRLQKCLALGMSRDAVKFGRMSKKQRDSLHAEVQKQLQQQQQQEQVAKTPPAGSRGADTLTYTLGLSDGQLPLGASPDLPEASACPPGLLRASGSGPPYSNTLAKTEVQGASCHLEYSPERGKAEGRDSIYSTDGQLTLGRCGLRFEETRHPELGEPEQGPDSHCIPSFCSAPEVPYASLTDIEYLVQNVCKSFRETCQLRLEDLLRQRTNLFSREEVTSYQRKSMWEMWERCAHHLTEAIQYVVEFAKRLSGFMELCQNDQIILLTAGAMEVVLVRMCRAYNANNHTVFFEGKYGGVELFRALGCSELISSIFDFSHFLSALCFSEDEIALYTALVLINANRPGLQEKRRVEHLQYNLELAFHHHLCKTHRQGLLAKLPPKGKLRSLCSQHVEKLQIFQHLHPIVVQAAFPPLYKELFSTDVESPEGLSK
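Luciferase reporter read in Schneider cells carrying Gal4-RORγ (mouse) and UAS-Photinus luciferase; cells given compound 1 h before 700 uM copper sulfate induction, then incubated 20 h at ambient temperature.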
MCF10A rereplic: A quantitative high throughput screen for small molecules that induce DNA re-replication in MCF 10a normal breast cells; MCF 10A DNA re-replication, Hoechst nuclear intensity, 48 h; hit rate 2.9% among 350,000; Potency, µM (highest dose often 46.1 µM), for the others: top-dose activity, positive = re-replication, actives largely listed as activators; note: % of control where 0% means no effect; nearly all actives have a fitted effect of over 50% in size
ELG1 repair inh: qHTS screen for small molecules that inhibit ELG1-dependent DNA repair in human embryonic kidney (HEK293T) cells expressing luciferase-tagged ELG1; HEK293T ELG1-luciferase reporter, luminescence, 16 h; DNA damage induced by 5-fluorouridine; Potency, µM (top dose mostly 46.1 µM), without a hit: at the top dose activity change, negative = inhibition, usual class: inhibitors; hit rate 2.3% among 330,000; note: % is set by controls: 0 for no effect and ±100 for the full control effect; nearly all actives have a fitted effect of over 55% in size
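In this reporter screen, reduction of luminescence relative to DMSO vehicle indicated activity. Compounds and 5-fluorouridine were added together to 2,000 cells per well, incubated for 16 hr at 37 °C, then developed with ONE-Glo.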
SW480 rerep: A quantitative high throughput screen for small molecules that induce DNA re-replication in SW480 colon adenocarcinoma cells; hit rate 1.8% among 340,000; SW480 DNA re-replication, Hoechst DNA content imaging, 48 h; Potency, µM (series often up to 46.1 µM), for inactives: top-dose re-replication activation, hits mostly activators; note: % of control where 0% means no effect; nearly all actives have a fitted effect of over 55% in size
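Hoechst fluorescence of nuclei (405 nm excitation, 500-530 nm emission) measured by plate-scanning imager after 48 hr compound exposure at 37 C; re-replication scored as increased number of nuclei with elevated intensity.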
Active calls of the source: *; ? = inconclusive; / = no result given; [ ] = another dose, or the depositor's remark. This is a sample that favours compounds with a hit; in the whole collection about 10% have one here. Calls come from the whole dose curve; as a rule, active = well fitted curve in the direction sought with a large enough effect; inconclusive = small, poorly fitted or top-dose-only effect, or another doubt; inactive = no such curve, though single readings can be large; an effect the other way counts as inactive or inconclusive. Potency is the fitted concentration of half-maximal effect.

SMILES	VP16 counter	RORgamma inh	MCF10A rereplic	ELG1 repair inh	SW480 rerep
C[C@H]1COC(=O)[C@@H](CC(=O)OC(C)(C)C)C/C=C\C[C@@H](CC(=O)N(CCO)Cc2ccccc2)C(=O)N1	/	/	?	6%	-1%
Cc1cccc(NC(=O)NC2CCCCCCC2)c1	19%	6%	4%	?	?
Cc1ccc2nc(-c3ccc(NC(=O)CCN4C(=O)c5ccccc5C4=O)cc3)sc2c1	7.1µM*	5µM*	18%	?	-1%
O=S(=O)(O)c1cc(Cl)cc(N=Nc2ccc(O)cc2O)c1O	/	/	-15%	/	-3%
COC(=O)Cn1ncc(N(C)Cc2ccccc2)c(Cl)c1=O	-16%	-41%	-13%	?	-11%
COc1ccc(CCN=C(N)NS(=O)(=O)c2ccc(F)cc2)cc1	0%	39%	6%	18µM*	3%
CO[C@@]12C[C@@H](COC(=O)c3cncc(Br)c3)CN(C)[C@H]1Cc1cn(C)c3cccc2c13	0%	-7%	/	/	/
C/C(=N\NC(=O)COc1cccc(C)c1)c1ccc2ccccc2c1O	4µM*	4.5µM*	13µM*	-1%	23µM*
COc1ccc(NC(=S)Nc2cccc(Cl)c2)cc1OC	8%	?	1%	-8%	-17%
COc1ccccc1N1CCN(C(=O)c2ccc(S(=O)(=O)N3CCCCCC3)cc2)CC1	-2%	-5%	?	15µM*	2%
CN(c1ccccc1)S(=O)(=O)c1cccc(NC(=O)COc2ccccc2)c1	/	/	0%	?	7%
COc1cc(OC)c(-c2nnc3n(CCc4ccccc4)c(=O)c4ccccc4n23)cc1OC	-1%	?	/	?	/
COc1ccc(-c2nc3c4ccccc4[nH]c(=O)n3n2)cc1	16%	15%	11%	/	4%
Cc1ccc(C(=O)N2CCN(c3ccccc3)CC2)cc1S(=O)(=O)N1CCCC1	9%	8%	22%	16µM*	?
CC(C)(C)N(Cc1ccccc1)C(=O)CN1C(=O)NC2(CCCCCC2)C1=O	/	/	10%	7%	-15%
CCOc1ccc2nc(SCC(=O)N3CCCCCC3)c(C#N)cc2c1	2%	-21%	16%	-22%	9%
Cc1csc(SCC(=O)Nc2ccccc2C)n1	/	/	3%	13%	-7%
CN(C)S(=O)(=O)c1ccc(Cl)c(C(=O)NC2CCCCCCC2)c1	2%	0%	14%	-16%	3%
CCn1c(COc2cccc(C)c2C)nnc1SCC(=O)N1CCN(c2ccc(OC)cc2)CC1	0.89µM*	11%	3%	10µM*	-6%
NC(=O)NCCCC(=O)OCC(=O)c1ccc2ccccc2c1	16%	9%	5%	-3%	-1%
CCOC(=O)c1cc2c(=O)n3ccccc3nc2n(Cc2ccccc2)c1=N	1%	-36%	?	2%	?
CC(C)C[C@H](NC(=O)c1[nH]cnc1C(=O)N[C@@H](C)C(=O)OCc1ccccc1)C(=O)OC(C)(C)C	16µM*	7.1µM*	16%	19%	-2%
Cc1cccc(NC(=O)CN2CCc3cc4c(cc3C2C)OCCCO4)c1 (stereo unspecified)	-17%	?	13%	21µM*	?
C/C(=N/NC(N)=S)c1ccccc1[N+](=O)[O-]	?	7.1µM*	-5%	-10%	-5%
O=c1c([N+](=O)[O-])c(N2CCOCC2)c2ccccc2n1Cc1ccccc1	15%	32%	12%	-5%	-6%
SMILES	VP16 counter	RORgamma inh	MCF10A rereplic	ELG1 repair inh	SW480 rerep
O=C(O)C(Oc1ccc2ccccc2c1)c1ccccc1 (stereo unspecified)	/	/	-2%	/	4%
COc1ccc(N(CC(=O)N2CCN(c3ccc(F)cc3)CC2)S(=O)(=O)c2c(C)noc2C)cc1	0%	-3%	3%	-1%	-6%
O=[N+]([O-])c1ccc(N/N=C/c2sc(N3CCOCC3)nc2-c2ccccc2)c(S(=O)(=O)Nc2ccccc2Cl)c1	-15%	7%	10%	?	13µM*
Cc1[nH]n(-c2ccccc2)c(=O)c1/C=N/NC(=O)c1cccc(F)c1	1.3µM*	0.56µM*	13%	?	?
Cc1ccccc1C(=O)Nc1ccc2c(c1)OCCO2	?	8.9µM*	2%	?	1%
COc1ccc(-n2c(=S)[nH]c3cc(C(=O)N(C)Cc4ccccc4)ccc3c2=O)cc1	?	7.9µM*	-1%	?	-11%
COc1ccc(NC(=S)/N=C(\N)Nc2nc(C)c3ccccc3n2)cc1	4.5µM*	1µM*	?	?	-50%
CCOC(=O)c1cc(-c2ccc(OC)cc2OC)nn1-c1ccc(C(=O)O)cc1	-12%	-32%	?	29%	2%
CCCCc1ccc(NC(=S)NCc2cccs2)cc1	?	2.2µM*	?	4%	-15%
CCCCn1nc(NC(=O)CC)c2cc3cc(OC)ccc3nc21	-3%	20%	26µM*	-13%	21µM*
Nc1nc(N)c2[nH]c(-c3ccccc3)nc2n1	-3%	9%	?	?	-36%
C/C(=N\NC(=O)c1cc2c(s1)CCC(C)C2)c1ccncc1 (stereo unspecified)	-11%	39%	15µM*	18%	-4%
CCCCCCCCCCCCCC[C@@H](O)[C@@H](O)[C@H](CO)NC(C)=O	-3%	5%	/	/	/
Cc1cccc(Nc2nc(N)c([N+](=O)[O-])c(N3CCCC(C)C3)n2)c1 (stereo unspecified)	?	-13%	?	26µM*	?
Cc1cccc(CSC(Nc2ccc(F)cc2)=C(C#N)C#N)c1	?	?	15µM*	?	?
O=Cc1ccc(OCC(=O)NCC2CCCO2)cc1 (stereo unspecified)	-2%	0%	3%	0%	-11%
Cc1ccc(-c2cc(=O)c3ccccc3[nH]2)cc1	0%[96.6 µM]	32%[96.6 µM]	13µM*	?	?
CCOC(=O)c1c(C)nc2sc3c(=O)n(-c4ccc(C(C)=O)cc4)nnc3c2c1-c1ccc(OC)cc1	-19%	14%	-4%	?	1%
O=C(CCc1ccccc1)NNC(=S)NCc1ccc(Cl)cc1	?	1.1µM*	14%	0%	-3%
O=C(N/N=C/c1nn(-c2ccccc2)cc1-c1ccccc1)c1ccncc1	3.2µM*	1.6µM*	-29%	?	?
COc1cccc(NC(=S)N(CCc2c(C)[nH]c3ccccc23)Cc2cccs2)c1	?	?	-7%	?	11%
FC(F)(F)c1cccc(-c2ccc(/C=N/Nc3nncc(-c4ccccc4)n3)o2)c1	-1%	-5%	-2%	7%	0%

Screening results deposited in PubChem BioAssay by National Center for Advancing Translational Sciences (NCATS).
